Assay in all cases: NCI-60 one-dose screen, 48 h (100 = growth as untreated, 0 = no growth, -100 = all killed)
Assay [1] has as its system NCI-H23 lung. As to conditions: 10 µM unless noted.
Assay [2] relates to NCI-H226 lung. The conditions noted are these: 10 µM unless noted.
Assay [3] relates to NCI-H322M lung. As to conditions: 10 µM unless noted.
For assay [4], the system named is HOP-62 NSCLC. As to conditions: 10 µM unless noted.
For assay [5], the system named is NCI-H460 lung. As to conditions: 10 µM unless noted.
Assay [6] concerns HOP-92 NSCLC. As to conditions: 10 µM.
Assay [7] relates to NCI-H522 lung. As to conditions: 10 µM unless noted.
The test system of assay [8] is A549/ATCC NSCLC. The conditions noted are these: 10 µM unless noted.
Assay [9] relates to 786-0 renal. The conditions noted are these: 10 µM unless noted.
Assay [10] relates to COLO 205 colon. The conditions noted are these: 10 µM unless noted.
For assay [11], the system named is DU-145 prostate. As to conditions: 10 µM unless noted.
Assay [12] deals with K-562 leukemia. The conditions noted are these: 10 µM unless noted.
Assay [13] deals with MALME-3M melanoma. As to conditions: 10 µM unless noted.
The subject of assay [14] is MDA-MB-231 breast. The conditions noted are these: 10 µM unless noted.
For assay [15], the system named is RXF 393 renal. As to conditions: 10 µM unless noted.
Assay [16] deals with SF-268 CNS. The conditions noted are these: 10 µM unless noted.
The subject of assay [17] is SF-295 CNS. As to conditions: 10 µM unless noted.
Assay [18] relates to SF-539 CNS. The conditions noted are these: 10 µM unless noted.
Assay [19] concerns UACC-257 melanoma. The conditions noted are these: 10 µM unless noted.

The panel holds about 83,000 compounds, 20% with a hit somewhere; the sample as a whole holds those more often.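 Negative percent growth values reflect cell death: -40 means 40% of the cells present at the start died, and -100 means all died.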 A number with no mark means an inactive call. Active and inactive are the calls of the source. Rule for the calls: active = growth percent below 10; inactive = the rest.

Our source for the growth values is PubChem BioAssay (NCI).

Turning to `Oc1ccc(CSc2nnc(-c3ccc(Cl)cc3)n2-c2ccccc2)c2cccnc12`, the growth in assay [1] was 31.2%; in assay [2], 50.9%; in assay [3], 41.6%; in assay [4] it was 16.9%; in [5] it was 2.03% (active); in [6] it was 16.3%. Also, the growth is 36.4% in assay [7]; 26% in [8]; 44.2% in assay [9]; 88.9% in assay [10]; 38.8% in [11]; 22.1% in assay [12]. In addition, the growth was 29.6% in assay [13]; 58.5% in [14]; 56.3% in assay [15]; 30.7% in assay [16]; 4.65% (active) in assay [17]; 22% in assay [18]. Besides, in assay [19], the growth was 29.3%.

For the compound `CNC(=O)c1cc(-c2ccc(NS(=O)(=O)c3ccc(C)cc3)cc2)nc2cccnc12`, the growth in [1] was 103%; in assay [2] it was 88.7%; in [3], 110%; in [4], 99.7%; in assay [5] it was 107%; in assay [6] it was 103%. Moreover, the growth is 91.6% in assay [7]; 104% in [8]; 110% in [9]; 116% in [10]; 113% in [11]; 101% in assay [12]. Also, the growth was 101% in assay [13]; 95% in assay [14]; 133% in assay [15]; 107% in assay [16]; 108% in assay [17]; 102% in assay [18]. For the same compound, the growth in assay [19] was 105%.

As for `O=C1Nc2ccccc2/C1=C/c1ccc(CO)n1-c1ccc(Cl)cc1`, the growth in assay [1] is 67%; in [2], 81%; in [3] it was 102%; in assay [4] it was 59.7%; in [5], 35.6%; in assay [6], 75.4%. The growth is 53.7% in assay [7]; 59% in assay [8]; 88.4% in [9]; 71.8% in assay [10]; 81.4% in [11]; 19.3% in assay [12]. In addition, the growth is 27.6% in assay [13]; 58.1% in [14]; 57.1% in assay [15]; 74.2% in assay [16]; 33.8% in assay [17]; 44.5% in [18]. For the same compound, the growth in assay [19] was 83.4%.

Regarding `O=C(CCC(=O)N1CCOCC1)OCCCCCCSc1ccc([N+](=O)[O-])c2nonc12`, the growth in [1] was -60.7% (active); in assay [2], -20.7% (active); in [3] it was 45.6%; in [4], 38.1%; in assay [5], -13.6% (active); in assay [6], -14.3% (active). Besides, the growth in [7] is -61.2% (active); in [8], 29.8%; in [9], -20.7% (active); in assay [10], -56.7% (active); in [11], -91.9% (active); in [12] it was 6.53% (active). For the same compound, the growth is -81.2% (active) in [13]; -39.8% (active) in assay [14]; -62% (active) in [15]; -9.47% (active) in assay [16]; -12.5% (active) in assay [17]; -88.4% (active) in assay [18]. Moreover, in assay [19], the growth was -25.7% (active).

For `Cn1cc(CNc2nc3ccc(OC/C(=C/F)CN)cc3o2)ccc1=O`, the growth in assay [1] is 107%; in assay [2] it was 101%; in [3], 99.3%; in assay [4], 109%; in assay [5], 108%; in assay [6] it was 108%. In addition, the growth is 99.2% in assay [7]; 108% in [8]; 92.4% in [9]; 110% in assay [10]; 110% in assay [11]; 93.8% in [12]. For the same compound, the growth in assay [13] is 98.7%; in assay [14], 99.3%; in [15] it was 107%; in assay [16], 102%; in assay [17], 96.1%; in [18], 97.1%. Also, the growth in assay [19] was 111%.

Turning to `O=C1CCCc2nc(Nc3ccc(S(=O)(=O)Nc4ccc([N+](=O)[O-])cc4)cc3)ncc21`, the growth in [1] is 102%; in [2], 109%; in [3], 106%; in assay [4], 111%; in [5] it was 103%; in [6] it was 121%. The growth in [7] was 87.7%; in assay [8], 104%; in assay [9] it was 99.9%; in [10], 121%; in assay [11], 105%; in assay [12], 92.2%. Moreover, the growth is 107% in assay [13]; 99.6% in [14]; 103% in assay [15]; 96.2% in assay [16]; 101% in assay [17]; 92.8% in [18]. Besides, in [19], the growth is 102%.

As for `C#Cc1nc(C(C)=O)cs1`, the growth in assay [1] is 102%; in assay [2], 99.7%; in assay [3] it was 106%; in assay [4], 103%; in [5], 106%; in [6] it was 111%. Moreover, the growth is 92.1% in [7]; 108% in assay [8]; 98.6% in assay [9]; 115% in assay [10]; 109% in [11]; 90.6% in assay [12]. Besides, the growth in assay [13] was 105%; in assay [14], 103%; in assay [15] it was 95.6%; in assay [16], 105%; in assay [17], 106%; in [18], 99.1%. The growth in [19] is 107%.

Take `C#CCNC1CCC(c2csc(C#C)n2)=C1C` (configuration not stated): the growth in assay [1] is -39.4% (active); in assay [2] it was 75.4%; in assay [3], 90.8%; in [4], 28.2%; in assay [5], 98.9%; in assay [6], -50.6% (active). In addition, the growth in [7] was 49.7%; in assay [8] it was 96.2%; in assay [9], 17.1%; in assay [10], 105%; in [11] it was 67.6%; in [12], 63%. Further, the growth in [13] was -78.3% (active); in assay [14], 8.61% (active); in assay [15] it was 117%; in assay [16] it was 78.1%; in assay [17], -28.2% (active); in assay [18], -92.4% (active). The growth in [19] was 80.1%.
